The subject of experiment [1] is XIP peptide (Xip251-270) binding. As to the kind of experiment: XIP fragment 251-270 binding compounds – biochemical, small-molecule microarray, fluorescence 635/667 nm, 0.1 µg/mL protein, primary screen (AID 1182). The note with it: fluorescent protein binding, 635 nm, higher = more signal, called active from +8 up or from −8 down.
The next experiment deals with XIP peptide (Xip251-270). As to the kind of experiment: compounds binding XIP fragment 251-270 – biochemical, small-molecule microarray, fluorescence 635/667 nm, 0.5 µg/mL protein, primary screen (AID 1183). The note with it: fluorescence 635 nm, higher = more signal.
A short description of experiment [2]: blood-stage malaria parasite viability loss – strain 3D7, DAPI fluorescence, 100 nL, primary screen (AID 1184).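 Further: parasites grown inside human red blood cells in medium with human serum.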 The note with it: P. falciparum 3D7 growth, 3 d, higher = more signal.
Experiment [3] has as its target Homeobox protein Hox-A13 (Mus musculus) (UniProt Q62424). In words: disruptors of Hoxa13 oligonucleotide interaction – biochemical, fluorescence polarization, labeled oligonucleotide, primary screen (AID 1185). The note with it: Hoxa13:DNA binding, 15 min, higher = more signal, called active from +8 up or from −8 down.
The nature of experiment [4]: blockers of DNA damage checkpoint Chk1 activation – imaging, HeLa, hydroxyurea, phospho-Chk1 antibody, percent positive cells, primary screen (AID 1186). The note with it: hydroxyurea-induced phospho-Chk1 immunofluorescence imaging, higher = more signal.
A short description of experiment [5]: blockers of DNA damage checkpoint Chk1 activation – imaging, HeLa, hydroxyurea, phospho-Chk1 nuclear intensity, primary screen (AID 1187). The note with it: hydroxyurea-induced phospho-Chk1 immunofluorescence imaging, higher = more signal.

Active and inactive are the calls of the source. Unless noted, how the calls were made is not given here.

Sequence of Homeobox protein Hox-A13 (Mus musculus) (Q62424 whole entry, looked up): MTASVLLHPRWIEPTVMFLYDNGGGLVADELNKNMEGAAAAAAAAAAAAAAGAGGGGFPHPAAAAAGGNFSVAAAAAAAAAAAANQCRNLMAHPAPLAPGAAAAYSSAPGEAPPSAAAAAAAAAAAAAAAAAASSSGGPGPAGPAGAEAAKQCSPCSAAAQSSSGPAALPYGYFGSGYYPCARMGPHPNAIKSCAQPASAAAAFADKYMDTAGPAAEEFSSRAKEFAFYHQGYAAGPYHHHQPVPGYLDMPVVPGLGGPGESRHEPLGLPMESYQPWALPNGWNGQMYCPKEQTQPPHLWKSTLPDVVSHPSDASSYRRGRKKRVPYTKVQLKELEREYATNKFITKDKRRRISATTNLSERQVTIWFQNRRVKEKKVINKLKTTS

With `CN1C(=O)C2C(C1=O)C1C=C(CCCO)C2C(c2ccc(CN3CCCC3)cc2)N1C` (configuration not stated), the values for the composite z-score (in experiment [1]; in the experiment with XIP peptide (Xip251-270)) were 0.413 (inactive) and -0.598, respectively. Moreover, the z-score was -1.27 in experiment [2], -7.16 (inactive) in experiment [3], -0.0348 (inactive) in experiment [4] and 0.185 (inactive) in experiment [5].
On to `COCC(=C=CC[C@@H](O)c1ccccc1OCCO)CCO`, for which the composite z-score is 0.291 (inactive) in experiment [1] and 0.0706 in the experiment on XIP peptide (Xip251-270). Further, the z-score in experiment [2] was -0.721; in experiment [3], -2.37 (inactive); in experiment [4], -0.595 (inactive); in experiment [5], -0.534 (inactive).
Take `Cc1ccc(C2CC=C(C(=O)O)CN2S(=O)(=O)c2ccc(C)cc2)cc1` (configuration not stated): the values for the composite z-score (in experiment [1]; in the experiment on XIP peptide (Xip251-270)) were 0.911 (inactive) and 0.912, respectively. Also, the z-score in experiment [2] is -1.2; in experiment [3], -4.53 (inactive); in experiment [4], -0.185 (inactive); in experiment [5] it was -0.999 (inactive).
Consider `COC(=O)[C@@]1(Cc2ccccc2)[C@H]2c3cc(C(=O)N4CCCC4)n(Cc4ccccn4)c3C[C@H]2CN1C(=O)c1ccccc1`, for which the composite z-score in experiment [1] is 0.766 (inactive); with XIP peptide (Xip251-270), 0.91. The z-score in experiment [2] was -1.5; in experiment [3] it was -6.05 (inactive); in experiment [4] it was -0.161 (inactive); in experiment [5], -0.295 (inactive).
For `CN(C)C(=O)[C@@]1(Cc2ccccc2)N=C(c2ccc(OCCCO)cc2)O[C@H]1c1ccccc1CN=[N+]=[N-]`, the composite z-score in experiment [1] is 2.74 (inactive); in the experiment with XIP peptide (Xip251-270), 0.746. The z-score in experiment [2] was -2.11; in experiment [3], -1.69 (inactive); in experiment [4], 0.264 (inactive); in experiment [5], 0.492 (inactive).
Regarding `COc1ccccc1CN1C(=O)c2ccccc2[C@@H](C(=O)NCC(F)(F)F)[C@@H]1c1ccc(CO)cc1`, the composite z-score in experiment [1] was -0.51 (inactive); in the experiment with XIP peptide (Xip251-270) it was 0.561. Moreover, the z-score is -1.19 in experiment [2], -2.99 (inactive) in experiment [3], -0.188 (inactive) in experiment [4] and 0.158 (inactive) in experiment [5].
Take `N#Cc1ccc(NN2C(C(O)c3cccc4ccccc34)C=CC3C(=O)N(c4ccccc4)C(=O)C32)cc1` (configuration not stated): the composite z-score is 0.366 (inactive) in experiment [1] and 0.684 with XIP peptide (Xip251-270). In addition, the z-score in experiment [2] was -0.0446; in experiment [3], 1.05 (inactive); in experiment [4], -0.145 (inactive); in experiment [5], 0.137 (inactive).
As for `COCCOC(=O)N1C(=O)[C@@]2(c3cc(C#CCNC(N)=O)ccc31)[C@H](c1ccccc1OCCO)N1[C@H](c3ccccc3)[C@H](c3ccccc3)OC(=O)[C@H]1[C@@H]2C(=O)N1CCN(c2ncccn2)CC1`, the composite z-score in experiment [1] is 0.521 (inactive); with XIP peptide (Xip251-270), 0.787. The z-score in experiment [2] is -2.09; in experiment [3], -0.789 (inactive); in experiment [4] it was -0.44 (inactive); in experiment [5], -0.438 (inactive).
As for `CCCC=C(CCC)[C@@H](NC(=O)c1ccc(-c2ccccc2)cc1)c1ccc(C(=O)OC)cc1`, the figures for the composite z-score (in experiment [1]; in the experiment with XIP peptide (Xip251-270)) were -0.144 (inactive) and 0.0922, respectively. The z-score in experiment [2] was 0.208; in experiment [3], -0.539 (inactive); in experiment [4], 0.125 (inactive); in experiment [5], -0.115 (inactive).
On to `CC1CC/C=C\[C@H]2OC34C=CCN(Cn5nnc6ccccc65)C(=O)[C@H]3N(CCO)C(=O)[C@@H]4C2C(=O)O1` (some centres not stated), for which the composite z-score is 0.711 (inactive) in experiment [1] and 0.855 in the experiment on XIP peptide (Xip251-270). Also, the z-score in experiment [2] is -0.611; in experiment [3], -5.38 (inactive); in experiment [4] it was -0.384 (inactive); in experiment [5], -0.173 (inactive).
In the case of `CCOC(=O)C1=CC[C@H]2C(=O)N(CC)C(=O)[C@@H]12`, the composite z-score in experiment [1] is 0.223 (inactive); in the experiment with XIP peptide (Xip251-270) it was 0.343. Besides, the z-score in experiment [2] was -0.239; in experiment [3], -2.15 (inactive); in experiment [4] it was 0.379 (inactive); in experiment [5], -0.0238 (inactive).
In the case of `CC(C)(C)OC(=O)CC[C@]1(C(N)=O)COC(c2ccc(OCCCO)cc2)=N1`, the composite z-score in experiment [1] was 2.48 (inactive); in the experiment on XIP peptide (Xip251-270) it was 0.223. Further, the z-score in experiment [2] is 0.0099; in experiment [3] it was -1.89 (inactive); in experiment [4], 0.764 (inactive); in experiment [5] it was 0.572 (inactive).
Regarding `CN1C(=O)C2C=CC(C(O)c3ccc(I)cc3)N(NC(=O)OC(C)(C)C)C2C1=O` (configuration not stated), the composite z-score was 0.0031 (inactive) in experiment [1] and 0.575 in the experiment with XIP peptide (Xip251-270). Also, the z-score in experiment [2] was -0.711; in experiment [3], -2.75 (inactive); in experiment [4], 0.256 (inactive); in experiment [5], 0.078 (inactive).
Consider `CCOC(=O)C[C@H]1[C@H](OC(=O)c2cc3ccccc3oc2=O)[C@@H](NC(=O)c2ccc3ccccc3n2)c2cc(OCCCO)ccc2N1C(=O)c1ccccc1`, for which the figures for the composite z-score (in experiment [1]; in the experiment with XIP peptide (Xip251-270)) were 0.26 (inactive) and -0.224, respectively. Besides, the z-score in experiment [2] is -2.07; in experiment [3], -0.763 (inactive); in experiment [4] it was 0.22 (inactive); in experiment [5], 0.249 (inactive).
Take `CC(C)=C1C(=O)C(c2ccccc2)=C2CN3C(=O)N(CCc4ccccc4)C(=O)[C@]3(Cc3ccc(F)cc3)[C@H]21`: the values for the composite z-score (in experiment [1]; with XIP peptide (Xip251-270)) were -0.391 (inactive) and -0.27, respectively. For the same compound, the z-score was -0.418 in experiment [2], -2.1 (inactive) in experiment [3], 0.0852 (inactive) in experiment [4] and 0.314 (inactive) in experiment [5].
For the compound `COCCOC(=O)N1C(=O)[C@@]2(c3cc(C#Cc4ccc(OC)cc4)ccc31)[C@H](c1ccc(O)cc1)N1[C@H](c3ccccc3)[C@H](c3ccccc3)OC(=O)[C@H]1[C@@H]2C(N)=O`, the composite z-score in experiment [1] is -0.0296 (inactive); in the experiment on XIP peptide (Xip251-270), 0.754. Also, the z-score in experiment [2] is -0.687; in experiment [3] it was -1.15 (inactive); in experiment [4], -0.425 (inactive); in experiment [5], -0.461 (inactive).
As for `C/C=C\[C@@H](NCc1ccccc1Br)[C@@H](O)Cc1ccccc1`, the composite z-score was -0.0971 (inactive) in experiment [1] and 0.0819 with XIP peptide (Xip251-270). Also, the z-score is -1.64 in experiment [2], -1.47 (inactive) in experiment [3], 0.0731 (inactive) in experiment [4] and 0.35 (inactive) in experiment [5].

The values above are taken from PubChem BioAssay.
